Assay results reported in the supplement of paper PMC9877034.
Where a name gives a salt, the structure may show the parent alone. Over roughly 1,000 compounds, “cFRET/donor change relative to DMSO, normalised to beta-lapachone positive control (supercomplex I-IV assembly)” has its median near 0.18; the lowest 2% begin near -1. The entries come from a sample that favours the lowest values as a whole.

Test system: C2C12 (NDUFB8-AcGFP / COX8A-DsRed-Monomer FRET reporter)
Assay: cFRET/donor change relative to DMSO, normalised to beta-lapachone positive control (supercomplex I-IV assembly) (fraction of beta-lapachone effect); higher = more respiratory supercomplex assembly
Conditions: 40 µM; 24 h
Protocol: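 Cells were treated with 40 uM compound for 24 h and imaged on an IN Cell Analyzer 6000. Corrected FRET was divided by donor signal (cFRET/donor) and measured in two replicate experiments. The score is (mean cFRET/donor of compound - mean DMSO) / (mean beta-lapachone 40 uM - mean DMSO). Compounds flagged for prominent cell death, abnormal morphology or decreased cell number were excluded.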

Structure (SMILES)	cFRET/donor change
CN1CCC[C@@H]1Cc1c[nH]c2ccc(Nc3ncccc3[N+](=O)[O-])cc12	0.0254
C#CCN[C@H](C)Cc1ccccc1 [R-(-)-Desmethyldeprenyl hydrochloride]	-0.331
Cc1c2ccncc2c(C)c2c1[nH]c1ccccc12 [Ellipticine]	-2.44
NC(CCP(=O)(O)O)C(=O)O (racemic) [(±)-2-Amino-4-phosphonobutyric acid]	0.0445
C[N+](C)(C)CC#CCOC(=O)Nc1cccc(Cl)c1	0.565
